# Experimental data: PubChem BioAssay (NCATS)
# Several values for one entry are separate records, joined by “and”; a condition that tells them apart may be missing. Equal entries are not always repeated. Inconclusive results are not listed. Activity calls are given as the source filed them. Unless noted, calls follow the shape of the dose curve; as a rule, active = well fitted curve in the direction sought with a large enough effect; inconclusive = small, poorly fitted or top-dose-only effect, or another doubt; inactive = no such curve, though single readings can be large; an effect the other way counts as inactive or inconclusive.
# What was measured:
# [1] = qHTS Assay for Lipid Storage Modulators (AID 1519; calls by dose curve; as to activity change, negative = inhibition: % is scaled to controls: 0 for no effect and ±100 for the full control effect); conditions: Drosophila S3 cells, BODIPY lipid droplet/cell ratio, laser cytometry, cells loaded with oleic acid
# How it was run: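 Cells seeded at 5,000 per well were treated with compounds over a concentration series and loaded with oleic acid (400 uM, as added). Lipid droplet fluorescence (488 nm excitation, 500-530 nm channel) was read by laser-scanning cytometry and normalized to 20 uM Triacsin C.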
# [2] = target: DNA repair nuclease/redox regulator APEX1 (Homo sapiens) (UniProt P27695); assay: qHTS Validation Assay for Inhibitors of the Human Apurinic/apyrimidinic Endonuclease 1 (APE1) (AID 1705;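 also: TAMRA fluorescence gain over two minutes as APE1 cuts a quenched THF abasic duplex; % is scaled to controls: 0 for no effect and ±100 for the full control effect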); conditions: purified APE1 endonuclease activity, fluorescence, titration; series mostly up to 57.1 µM
# Chain of DNA repair nuclease/redox regulator APEX1 (Homo sapiens) (P27695 whole entry, looked up): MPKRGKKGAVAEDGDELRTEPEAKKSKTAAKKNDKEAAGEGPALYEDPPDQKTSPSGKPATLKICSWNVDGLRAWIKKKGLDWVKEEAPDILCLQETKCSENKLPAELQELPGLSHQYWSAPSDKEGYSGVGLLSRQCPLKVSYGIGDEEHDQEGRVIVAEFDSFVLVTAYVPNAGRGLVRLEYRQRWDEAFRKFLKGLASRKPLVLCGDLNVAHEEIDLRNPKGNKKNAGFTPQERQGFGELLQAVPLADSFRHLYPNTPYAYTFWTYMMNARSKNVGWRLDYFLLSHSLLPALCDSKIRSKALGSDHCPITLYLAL
# How it was run: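 Read-out: TAMRA fluorescence (525 nm ex, 598 nm em) from cleavage of a quenched THF abasic-site duplex, 50 nM final; activity taken as intensity change between third and first of three reads 60 s apart.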
# [3] = Counterscreen for APE1 Inhibitors: Fluorescent Dye Displacement Validation Assay (AID 1707); conditions: fluorescent dye displacement from DNA; series mostly up to 57.1 µM;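 also: plate controls were ThO with dsDNA and no compound for no effect and ThO without dsDNA for full effect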
# How it was run: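 Thiazole Orange (250 nM) bound to 50 nM TAMRA-labelled dsDNA with tetrahydrofuran abasic site; displacement by DNA-binding compounds lowers fluorescence. Buffer 50 mM Tris-HCl pH 7.5, 50 mM NaCl, 2 mM MgCl2, 0.01% Tween-20; endpoint read at 480/540 nm.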
# [4] = target: Endonuclease 4 (Escherichia coli (strain K12)) (UniProt P0A6C1); assay: Counterscreen for APE1 Inhibitors: qHTS Validation Assay for Inhibitors of Endonuclease IV (AID 1708); also: % is scaled to controls: 0 for no effect and ±100 for the full control effect; conditions: E. coli endonuclease IV, DNA cleavage fluorescence; series mostly up to 57.1 µM
# How it was run: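 Concentration-response counterscreen run identically to the APE1 assay: 15 min room-temperature preincubation of 2 nM enzyme with compound, reaction started with 50 nM quenched abasic DNA, progress taken from kinetic fluorescence.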
# [5] = qHTS for differential inhibitors of proliferation of Plasmodium falciparum line 7G8 (AID 1815); conditions: Plasmodium falciparum 7G8 proliferation inhibition; series mostly up to 28.7 µM;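 also: parasite growth measured after three days of incubation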; also: potency is read from the fitted curve at half-maximal effect;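 as to activity change, negative = inhibition: plate controls were vehicle wells for no effect and reference inhibitor wells for full effect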
# [6] = qHTS for differential inhibitors of proliferation of Plasmodium falciparum line GB4 (AID 1816); conditions: Potency: Plasmodium falciparum GB4 proliferation inhibition; series mostly up to 28.7 µM;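 also: parasite growth measured after 72 h incubation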; also: potency is read from the fitted curve at half-maximal effect;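 as to activity change, negative = inhibition: 0% = vehicle DMSO and -100% = reference inhibitor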
# [7] = qHTS for differential inhibitors of proliferation of Plasmodium falciparum line 3D7 (AID 1876); also: potency is read from the fitted curve at half-maximal effect; conditions: P. falciparum 3D7 proliferation inhibition; series mostly up to 28.7 µM
# [8] = qHTS for differential inhibitors of proliferation of Plasmodium falciparum line D10 (AID 1877); conditions: series mostly up to 28.7 µM;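 also: parasites grown with compound for 72 h before DNA staining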; also: potency is read from the fitted curve at half-maximal effect;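 as to activity change, negative = inhibition: plate controls were vehicle wells for no effect and reference inhibitor wells for full effect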
# [9] = qHTS for differential inhibitors of proliferation of Plasmodium falciparum line W2 (AID 1883); conditions: Potency: Plasmodium falciparum W2 proliferation inhibition; series mostly up to 28.7 µM;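 also: parasites grown with compound for 72 h before lysis and staining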; also: potency is read from the fitted curve at half-maximal effect;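 as to activity change, negative = inhibition: 0% = vehicle wells and -100% = control inhibitor wells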
# [10] = qHTS for differential inhibitors of proliferation of Plasmodium falciparum line Dd2 (AID 1882); conditions: Potency: Plasmodium falciparum Dd2 proliferation inhibition; series mostly up to 28.7 µM; also: nearly all actives have a fitted effect of over 65% in size; also: potency is read from the fitted curve at half-maximal effect;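 as to activity change, negative = inhibition: plate controls were DMSO vehicle for no effect and 0.29 µM artemisinin for full effect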
# How it was run: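 Dd2-infected erythrocytes (0.3% parasitemia, 2.5% hematocrit final) incubated with compound 72 h at 37 C, 5% CO2; lysed with saponin/Triton buffer containing SYBR Green I, incubated overnight in the dark, then read by fluorescence (485/535 nm). Normalized to 0.29 uM artemisinin and DMSO.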
# [11] = measured here: cell count channel max response
# [12] = measured here: lipid channel max response
Structure (SMILES),"activity change, negative = inhibition ([1]; at 25.7 µM (top of the series))","activity change, negative = inhibition ([1]; at 57.5 µM (top of the series))","max response [1, 11]","max response [1, 12]",Potency [2],outcome [3],Potency [4],Potency [5],Potency [6],Potency [7],Potency [8],Potency [9],Potency [10]
CCn1nc(C(=O)O)c(=O)c2cc3c(cc21)OCO3,1.1% (inactive),13.5% (inactive),-2.39% and 18.6%,0.268% and 42.8%,inactive,inactive,inactive,,,,,,
CN1CCN(C2=Nc3ccccc3Oc3ccc(Cl)cc32)CC1,-4.84% (inactive),10% (inactive) and 2.23% (inactive),14.9% and 0.863% and -23%,7.38% and 8.12% and -19.5%,inactive,inactive,inactive,7.08 µM (active),11.2 µM (active),12.6 µM (active),11.2 µM (active),5.01 µM (active),
CCO/C([O-])=N/c1c[n+](N2CCOCC2)no1,-2.6% (inactive),9.19% (inactive) and 0.351% (inactive),-1.78% and -5.37% and -2.1%,-4.32% and 6.3% and -2.43%,,,,inactive,inactive,inactive,inactive,inactive,inactive
CN(C)CCCN1c2ccccc2Sc2ccccc21,0.5% (inactive),7.75% (inactive) and 0.211% (inactive),-16.2% and -4.1% and -25%,-14.8% and 2.83% and -21.3%,inactive,inactive,inactive,11.2 µM (active),10 µM (active),,,0.794 µM (active),
Cc1ccc(S(=O)(=O)NC(=O)NN2CCCCCC2)cc1,0.497% (inactive),9.8% (inactive),0.635% and 17.7%,2.19% and 33.1%,inactive,inactive,,inactive,inactive,inactive,inactive,inactive,inactive
Cc1ccc(Cl)c(Nc2ccccc2C(=O)O)c1Cl,-1.03% (inactive),12.3% (inactive) and -1.87% (inactive),-11.2% and 0.124% and -35.9%,-11.6% and 13.1% and -37%,inactive,inactive,inactive,inactive,inactive,inactive,inactive,inactive,inactive
FC(F)(F)c1ccccc1-n1ccnc1,,7.35% (inactive),11%,25.3%,inactive,inactive,inactive,inactive,inactive,inactive,inactive,,inactive
CCCC(C(=O)OCCN(CC)CC)(c1ccccc1)c1ccccc1,-1.67% (inactive),-2.92% (inactive) and 2.44% (inactive),-3.68% and -8.12% and 19.2%,-5.52% and -10.9% and 21.5%,inactive,inactive,inactive,1.78 µM (active),3.16 µM (active),2.24 µM (active),3.16 µM (active),1.78 µM (active),7.08 µM (active)
CC(C)NNC(=O)c1ccncc1,-0.171% (inactive),6.45% (inactive) and -0.103% (inactive),4.18% and 16.8% and -20.6%,1.65% and 27.2% and -21.8%,inactive,inactive,inactive,inactive,inactive,inactive,inactive,inactive,inactive
CN(C)CCCN1c2ccccc2Sc2ccc(C(F)(F)F)cc21,-1.52% (inactive),3.48% (inactive),-5.7% and 9.08%,-9.54% and 14.3%,inactive,inactive,inactive,8.91 µM (active),11.2 µM (active),,11.2 µM (active),7.08 µM (active),11.2 µM (active)
CN(C)CCOC(=O)COc1ccc(Cl)cc1,0.143% (inactive),11.6% (inactive) and 1.09% (inactive),1.9% and 22.5% and -10.8%,1.25% and 39.9% and -9.35%,inactive,inactive,,inactive,,inactive,,inactive,inactive
CCCCNc1c(C(=O)OCC)c(C)nc2c1cnn2CC,-0.42% (inactive),-16.8% (inactive),-19.5% and -31.7%,-18.5% and -43.9%,inactive,inactive,inactive,7.94 µM (active),12.6 µM (active),12.6 µM (active),14.1 µM (active),11.2 µM (active),
CCCCNC(=O)NS(=O)(=O)c1ccc(C)cc1,0.284% (inactive),5.43% (inactive) and -0.0777% (inactive),-2.87% and 13.1% and 19.7%,-2.83% and 21.8% and 21.4%,,inactive,inactive,,inactive,inactive,inactive,inactive,inactive
NCCCNCCSP(=O)(O)O,,2.83% (inactive),11.3%,15.5%,inactive,inactive,inactive,inactive,inactive,inactive,inactive,inactive,inactive
Cc1nc2ccccn2c(=O)c1CCN1CCC(C(=O)c2ccc(F)cc2)CC1,,16.1% (inactive),7.37%,24.1%,,inactive,inactive,7.94 µM (active),11.2 µM (active),10 µM (active),,7.94 µM (active),
C#CCN(C)CCCOc1ccc(Cl)cc1Cl,-0.841% (inactive),,-6.58%,-5.76%,inactive,inactive,,,,inactive,inactive,11.2 µM (active),inactive
